Source: PubChem
VACV mCherry inh: inhibitors of vaccinia virus infection (mCherry reporter signal). Potency, µM (doses to about 36.5 µM), without a hit: at the highest dose activity change, negative = inhibition, hits mostly inhibitors. Vaccinia virus mCherry reporter infection, fluorescence. AID 720579. 0.63% of 310,000 active; calls by dose curve; tested in A549 cells; note: nearly all actives have a fitted effect of over 35% in size
HCV inhibitor: inhibitors of hepatitis C virus infection; Huh7.5.1 HCVcc-Cre infection, luciferase reporter, 44 h; Potency, µM (titrated, usually from 41.8 µM), for inactives: top-dose activity change, negative = inhibition, usual class: inhibitors; 3.4% of 340,000 active; active = well fitted inhibition curve with a large enough effect; inconclusive = small, poorly fitted or top-dose-only effect, or another doubt; inactive = no such curve, though single readings can be large or run the other way
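Compounds are dispensed onto cells plated 4 h earlier at 1,000 per well, with HCVcc-Cre virus (about 0.5 moi) added next. Following 44 h of culture, luminescent signal is measured for 15 sec after 15 min with substrate at room temperature.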
FMDV antiviral: antivirals against foot and mouth disease virus. FMDV antiviral cell-based qHTS. Potency, µM (highest dose often 57.9 µM), for the others: top-dose activity change, negative = inhibition, actives largely listed as inhibitors. 1.2% of 410,000 active. AID 1159524; calls by dose curve; tested in HEK293T cells; note: read-out not given here; nearly all actives have a fitted effect of over 45% in size
VACV Venus inh: inhibitors of vaccinia virus (Venus reporter); Potency, µM (top dose mostly 36.5 µM), for the others: at the top dose activity change, negative = inhibition, actives largely listed as inhibitors; 0.46% of 330,000 active; AID 720580; Vaccinia virus Venus reporter expression, fluorescence; calls by dose curve; tested in A549 cells; note: nearly all actives have a fitted effect of over 30% in size
Marburg entry inh: Marburg virus entry inhibition; Potency, µM (doses to about 37.8 µM), for the others: top-dose activity change, negative = inhibition, most hits filed as inhibitors; 1.8% of 300,000 active; Marburg virus pseudotyped entry inhibition, cell reporter; calls by dose curve; tested in HEK293 cells
LASV entry inh: blocks Lassa virus binding to or entry into cells. AID 540256. Potency, µM (series often up to 37.9 µM), for inactives: at the top dose activity change, negative = inhibition, most hits filed as inhibitors. Lassa virus pseudotype entry inhibition, cell reporter. 1.2% of 300,000 active; calls by dose curve; tested in HEK293 cells; note: nearly all actives have a fitted effect of over 50% in size
An asterisk follows results filed as active; i = inactive; ? = inconclusive; . = no result given; [ ] = another dose, or the depositor's remark. An excerpt weighted towards active compounds, which were near 5.3% of everything screened. % is set by controls: 0 for no effect and ±100 for the full control effect; potency is the fitted concentration of half-maximal effect.

SMILES	VACV mCherry inh	HCV inhibitor	FMDV antiviral	VACV Venus inh	Marburg entry inh	LASV entry inh
O=C(CCc1ccccn1)NC1CCCc2c1cnn2-c1ccc(F)cc1F (centres undefined)	.	?	-24%	.	.	.
OC(CC#CCN1CCCCC1)(c1ccccc1)c1ccccc1	-12%	-27%	-19%	-18%	?	?
COc1cccc(N2CCN(c3ncnc4c3nc3n4CCCCC3)CC2)c1	?	.	11µM*	?	.	?
O=c1c2cnn(-c3ccc(Cl)cc3)c2ncn1Cc1ccc(Cl)cc1Cl	-7%[7.34 µM]	.	-5%	-7%[7.34 µM]	5%[46.1 µM]	9%[46.1 µM]
O=C(c1cc(-c2ccc(O)cc2)on1)N1CCCC1	-30%	-2%	12%	-13%	11µM*	?
OC(COc1cccc2ccccc12)CN1CCOCC1 (centres undefined)	-3%	5%	-9%	-7%	-4%	16%
O=C(O)c1cccc(Nc2ccc3nonc3c2[N+](=O)[O-])c1	.	13%	-11%	.	.	.
CCCN(CCC)CCNC(=O)Cn1cnc2sc(C)c(S(=O)(=O)N3CCN(c4ccccc4OC)CC3)c2c1=O	-10%	.	0%	-15%	3%[46.1 µM]	24%[46.1 µM]
Cn1cc(CCCC(=O)NCc2ccccc2Cl)c2ccccc21	-9%	.	21%	-10%	.	21%[46.1 µM]
COc1ccccc1N(C)S(=O)(=O)c1ccc(C(=O)OC(C)C(=O)NCc2ccc3c(c2)OCO3)cc1 (centres undefined)	i	11µM*	?	-11%	.	.
CC1(c2ccc3ccccc3c2)NC(=O)N(CC(=O)N2CCN(Cc3ccc(C#N)cc3)CC2)C1=O (centres undefined)	?	1.3µM*	?	?	0.56µM*	?
COC(=O)CC(=O)CSc1nc2cc(C(=O)NCC(C)C)ccc2c(=O)n1CCc1ccccc1	-9%	.	-18%	-12%	.	?
CC(=O)Oc1ccc(N(C(C)=O)S(=O)(=O)c2cccs2)c2ccccc12	-2%	.	16µM*	2%	12µM*	14%[14.3 µM]
COc1ccc(COc2cc(-c3cccc(OC)c3)nc3ccc(NC(=O)c4ccc(OC)cc4)cc23)cc1	i	7.1µM*	?	-11%	?	?
Cc1cccnc1NC(=O)CN1C(=O)c2ccccc2S1(=O)=O	-19%	14%	19%	-8%	-4%[46.1 µM]	22%
CC(=O)c1c(C)[nH]c(C(=O)CN(C)CC(=O)Nc2ccccc2Cl)c1C	-14%	?	?	-10%	?	?
CCOC(=O)N1CCN(C(=O)CSc2nc3ccccc3c(=O)n2-c2ccccc2)CC1	.	9%	?	-21%	-28%	8.9µM*
CN(c1cccc(NC(=O)c2ccc(N(C)S(=O)(=O)c3ccccc3)cc2)c1)S(C)(=O)=O	.	8.9µM*	14µM*	.	16µM*	?
Cc1ccc(NC(=O)c2c(C)oc3ccc(O)c(CN4CCN(Cc5ccccc5)CC4)c23)cc1	-18%	.	-19%	0%	10µM*	?
O=C(N/N=C/c1cccc(F)c1)c1c(O)c2ccccc2[nH]c1=O	-20%	13µM*	5%	-12%	1%	3%
CCCCc1ccc(NC(=O)CSc2nnc3[nH]c(=O)cc(C)n23)cc1	-12%	.	2%	-5%	.	12%[46.1 µM]
CCCC[C@]12Cc3cc(OC)c(OC)cc3[C@H](O1)C1=C(CC3(CCCCC3)OC1=O)O2	.	.	.	.	-24%[14.2 µM]	.
Cc1ccc(S(=O)(=O)N2CCC(=O)N(C(COCc3cccc(C(F)(F)F)c3)Cc3ccccc3)CC2)cc1 (centres undefined)	?	10µM*	-13%	-25%	?	?
COc1ccc(CN2C(=O)N(c3cccc(C)c3)C(=O)C2CC(=O)Nc2ccc(F)cc2)cc1OC (centres undefined)	-3%	.	-28%	-2%	6%[46.1 µM]	-6%[46.1 µM]
CCOC(=O)C1C=CN=C1C (centres undefined)	.	.	.	.	14%	.
SMILES	VACV mCherry inh	HCV inhibitor	FMDV antiviral	VACV Venus inh	Marburg entry inh	LASV entry inh
CC1CCCN(CCCNC(=O)c2ccc3c(c2)N(Cc2ccccc2F)C(=O)c2ccccc2S3(=O)=O)C1 (centres undefined)	?	10µM*	3%	-26%	?	-19%[46.1 µM]
CCN1C(=O)/C(=C/c2ccc3c(c2)CCN3CCCCl)C(=O)NC1=S	12%	9%	?	15%	-25%	-18%
COc1cccc(C2C(C#N)=C(N)Oc3cc(C)n(Cc4ccco4)c(=O)c32)c1 (centres undefined)	-14%[1.46 µM]	-9%	12%	-9%	-16%	-13%
CC(C)(C)CC(C)(C)c1ccc(O)c(Cc2ccc(Cl)cc2Cl)c1	?	-19%	28µM*	?	.	.
Cc1ccccc1C(=O)Nc1nnc(-c2ccco2)s1	i	11µM*	?	4%	1.3µM*	4.1µM*
CN(C)CCNc1nc2sc3c(c2c(=O)n1-c1ccc(F)cc1)CCCCC3	-11%	?	-13%	-18%	?	?
CC(=O)Nc1cccc(NS(=O)(=O)c2c(C)noc2C)c1	6.3µM*	21%	-9%	?	8%	6%
COc1ccc(-c2nc(CSCC(=O)N3CCN(c4cccc(C)c4C)CC3)c(C)o2)cc1OC	11µM*	.	25µM*	11µM*	.	?
COc1ccc(CCNC(=O)CSc2cn(Cc3ccccc3)c3ccccc23)cc1OC	-10%	11µM*	?	-25%	-17%	-12%
CCc1cc(=O)oc2c(C)c(OC(C)C(=O)N3CC[C@@]4(O)CCCC[C@H]4C3)ccc12 (some centres undefined)	-3%	0.89µM*	0%	-2%	.	.
COC(=O)CN1C(=O)CSc2ccc(S(=O)(=O)Nc3cccc(Br)c3)cc21	-9%	.	42%	-11%	.	0%[46.1 µM]
COc1cc(CNCCc2c[nH]c3ccccc23)ccc1OCc1ccc(F)cc1	10µM*	13µM*	-7%	?	?	-21%
CS(=O)(=O)c1ccc(C(=O)Nc2cc(S(C)(=O)=O)ccc2Cl)cc1	-19%	17%	?	-12%	-6%	22%
COc1ccc(/C=C/C=N/NC(=O)COc2ccc(OC)cc2)cc1	i	5%	28%	-18%	0%	0.79µM*
O=C(CN1CCN(Cc2ccccc2F)CC1)Nc1ccccc1Cl	.	-4%	-13%	.	.	.
O=C(Nc1ccccc1)c1cc(C2CCCN(C(=O)C3CC3)C2)on1 (centres undefined)	-4%	.	-61%	0%	.	.
CN(C)CCn1c2c(c(SCC(=O)N3CCc4ccccc43)nc1=O)CCCC2	-21%	13µM*	7%	-11%	-29%	1%
CN(C)c1ccc(C(=O)C=Cc2ccc([N+](=O)[O-])cc2)cc1	?	.	-5%	-23%	.	.
O=c1[nH]c(CN2CCN(c3ccc(O)cc3)CC2)nc2scc(-c3ccc(Cl)cc3)c12	.	6.3µM*	-29%	.	.	.
COc1ccc(NS(=O)(=O)c2ccc(N3CCOCC3)c(NC(=O)c3ccc(OC)cc3)c2)cc1	?	?	49%	-26%	?	?
CCOC(=O)[C@]12Cc3cc(C)ccc3[C@H]1N(C1CCCCC1)C(=O)c1ccccc12	?	.	7.9µM*	?	.	.
CN1CCN(Cc2ccc(-c3cc4ncnc(Nc5ccc(OCc6cccc(F)c6)c(Cl)c5)c4s3)o2)CC1	.	.	.	.	.	20µM*
COc1ccc(NC(=O)N(C2CCCCC2)C(C)c2ccco2)c(OC)c1 (centres undefined)	-6%	?	.	-4%	-21%	-15%
